PubChem BioAssay AID624481 (The Scripps Research Institute Molecular Screening Center, 2012)

Each compound was assayed against Prolyl endopeptidase-like (Mus musculus) (UniProt Q8C167) (assay: purified PREPL inhibitors, PREPL inhibitor project, biochemical, gel-based competitive ABPP, fluorescence, HTS hits (AID 624481)). Conditions: at 20 µM, hits give high values; in the data active = inhibition above about 50%; inactive = the rest.
Prolyl endopeptidase-like (Mus musculus), sequence (Q8C167 whole entry, looked up): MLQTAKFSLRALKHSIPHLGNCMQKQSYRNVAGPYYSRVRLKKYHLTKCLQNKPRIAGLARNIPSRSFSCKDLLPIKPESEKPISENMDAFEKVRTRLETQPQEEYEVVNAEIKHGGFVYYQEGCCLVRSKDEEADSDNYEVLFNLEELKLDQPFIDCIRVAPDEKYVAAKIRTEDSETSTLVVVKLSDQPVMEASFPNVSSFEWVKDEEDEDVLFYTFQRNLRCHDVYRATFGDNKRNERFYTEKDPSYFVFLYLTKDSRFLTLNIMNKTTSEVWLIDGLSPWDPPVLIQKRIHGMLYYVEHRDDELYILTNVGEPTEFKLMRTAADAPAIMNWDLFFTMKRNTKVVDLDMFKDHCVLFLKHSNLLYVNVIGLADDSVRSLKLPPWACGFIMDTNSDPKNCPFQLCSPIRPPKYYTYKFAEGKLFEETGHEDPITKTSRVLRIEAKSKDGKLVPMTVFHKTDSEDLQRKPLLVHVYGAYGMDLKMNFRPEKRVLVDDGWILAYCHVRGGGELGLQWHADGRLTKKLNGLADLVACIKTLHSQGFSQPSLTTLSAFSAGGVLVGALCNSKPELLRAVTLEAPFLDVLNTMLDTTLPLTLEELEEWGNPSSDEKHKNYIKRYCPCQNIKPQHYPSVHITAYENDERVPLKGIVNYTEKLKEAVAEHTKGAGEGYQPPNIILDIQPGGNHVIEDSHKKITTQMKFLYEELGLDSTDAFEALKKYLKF

inhibition, inactive:
CC(C)Nc1ccc(Nc2ccnc3cc4ccccc4cc23)cc1 -11%
O=C(c1ccccc1)N1CCN(c2ccc(NCc3ccc4c(c3)OCO4)cc2)CC1 -17%
c1ccc2c(NCCc3c[nH]c4ccccc34)c3ccccc3nc2c1 -49%
O=C(c1cc([N+](=O)[O-])ccc1Cl)N1CCN(c2ccc([N+](=O)[O-])cc2)CC1 -51%
